Assay outcomes: PubChem, National Center for Advancing Translational Sciences (NCATS)
Only some compounds are listed: those with a hit (about 21% of all), similar ones and a draw of the others.
Pf growth 48h: inhibits P. falciparum growth in the first generation, 48 h. P. falciparum luciferase growth in erythrocytes, 48 h. Potency, µM (doses to about 28.7 µM), for the others: top-dose activity change, negative = inhibition, actives largely listed as inhibitors. 310,000 tested, 5.9% active. AID 504832; note: potency is the fitted concentration of half-maximal effect; % is set by controls: 0 for no effect and ±100 for the full control effect
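Erythrocytes infected with P. falciparum carrying an integrated firefly luciferase reporter (2% hematocrit, 0.1% parasitemia final) were exposed to compounds in RPMI 1640 with 0.5% Albumax at 37 C, 5% CO2. Growth inhibition was scored as reduced luminescence.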
Pf growth 96h: inhibits malaria parasite growth, 96 h | 320,000 tested, 6.9% active | AID 504834 | P. falciparum luciferase reporter growth, 96 h | Potency, µM (titrated, usually from 28.7 µM), inactives show at the highest dose activity change, negative = inhibition, usual class: inhibitors; note: potency is the fitted concentration of half-maximal effect; % is set by controls: 0 for no effect and ±100 for the full control effect
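96 h incubation, 37 C, 5% CO2, of luciferase-reporter P. falciparum-infected RBCs (2% hematocrit, 0.05% parasitemia final) with test compounds; endpoint luminescence.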
AMA1 RON2 block: disrupts binding of P. falciparum AMA1 to RON2 | AlphaScreen AMA1-biotinylated RON2 peptide binding | Potency, µM (highest dose often 58.2 µM), inactives show top-dose activity change, negative = inhibition, most hits filed as inhibitors | 360,000 tested, 0.2% active | AID 720542;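 note: potency is the fitted concentration of half-maximal effect; 0% = vehicle wells and -100% = peptide control; nearly all actives have a fitted effect of over 45% in size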
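AMA1 (3D7) with his tag at 25 nM final met compounds first, then biotinylated RON2 peptide at 25 nM; detection used donor plus acceptor beads, 10 µg/mL apiece, read by AlphaScreen after 30 min at room temperature.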
Cycloheximide cs: affects cycloheximide protein synthesis inhibition readout, counter-screen; max response, %; AID 2314; cell reporter, cycloheximide protein synthesis inhibition counterscreen; 300,000 tested, 12% active; in the data active = max response mostly above about 13%, no sharp cut-off; inactive = mostly below about 14%; note: read at 38.3 µM for the half of the compounds with a filed dose; 0% is about no effect
HCV inh: inhibitors of hepatitis C virus infection; Huh7.5.1 HCVcc-Cre infection, luciferase reporter, 44 h; Potency, µM (doses to about 41.8 µM), inactives show at the top dose activity change, negative = inhibition, actives largely listed as inhibitors; 340,000 tested, 3.4% active; note: potency is the fitted concentration of half-maximal effect; % is set by controls: 0 for no effect and ±100 for the full control effect
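After 44 h co-culture of compound, cells and HCVcc-Cre (~0.5 moi), substrate is added for 15 min at room temperature and luciferase measured over 15 sec. Cells were seeded at 1,000/well and pre-cultured 4 h.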
Shiga inhibitor: blocks Shiga toxin action in Vero cells | Vero cells, Shiga toxin protein synthesis inhibition reporter | inhibition, % at 38.7 µM | 290,000 tested, 9.2% active | AID 2315; in the data active = inhibition mostly above about 28%, no sharp cut-off; inactive = mostly below about 43%; note: 0% is about no effect
Starred values were filed as active, the others as inactive. Unless noted, calls come from the whole dose curve; as a rule, active = well fitted curve in the direction sought with a large enough effect; inconclusive = small, poorly fitted or top-dose-only effect, or another doubt; inactive = no such curve, though single readings can be large; an effect the other way counts as inactive or inconclusive.

Screening COc1ccccc1-c1nnc(SCC(=O)N2CCCCC2)o1 returned Pf growth 48h -2.2%, Pf growth 96h inconclusive, AMA1 RON2 block -0.3%, Cycloheximide cs 22.9*, HCV inh 15.2% and Shiga inhibitor 22.4.
Screening O=C(Nc1ccc(-c2csc(-c3ccccc3)n2)cc1)c1ccccc1 returned Pf growth 48h inconclusive, Pf growth 96h inconclusive, AMA1 RON2 block -9.1%, Cycloheximide cs -1.5, HCV inh inconclusive and Shiga inhibitor -10.3.
Screening C/C(=N\NC(=O)c1cccc(Br)c1)c1ccccn1 returned Pf growth 48h 0.738µM*, Pf growth 96h -6.5%, AMA1 RON2 block -43.0%, Cycloheximide cs 26.6*, HCV inh inconclusive and Shiga inhibitor 87.4*.
`N[C@@H](CSCCCO)C(=O)O` gave Pf growth 48h -1.1% and Pf growth 96h 0.0%.
For Cc1nc(NCc2ccc3c(c2)OCO3)c2nnn(Cc3ccccc3)c2n1 the results were Pf growth 48h 2.7%, Pf growth 96h 11.7µM*, AMA1 RON2 block 7.7%, Cycloheximide cs 2.1, HCV inh 15.5% and Shiga inhibitor 4.7.
For Cc1ccc(NC(=O)c2ccc(Cl)c(S(=O)(=O)N3CCCCC3)c2)nc1 the results were Pf growth 48h 9.28µM*, Pf growth 96h 10.4µM*, AMA1 RON2 block 2.7% and HCV inh inconclusive.
`CCCCn1c(CCC(=O)O)nc2cc(S(=O)(=O)N(CC)CC)ccc21` gave Pf growth 48h inconclusive, Pf growth 96h inconclusive, AMA1 RON2 block 4.1%, Cycloheximide cs -1.3, HCV inh inconclusive and Shiga inhibitor 15.5.
For CCCCCCn1c(NCC)nc2c1c(=O)n(C)c(=O)n2C the results were Pf growth 48h 3.29µM*, Pf growth 96h inconclusive, AMA1 RON2 block -0.6%, Cycloheximide cs 2.7, HCV inh 5.62µM* and Shiga inhibitor -7.7.
`N#Cc1ccc(COC(=O)c2cc(=O)c3ccccc3o2)cc1` gave Pf growth 48h 28.1%, Pf growth 96h 10.1%, AMA1 RON2 block 10.5%, Cycloheximide cs 2.2, HCV inh 33.0% and Shiga inhibitor -5.1.
Screening Cc1cccc(CNC(=O)c2ccc(NC(=O)C3=CSCCO3)cc2)c1 returned Pf growth 48h 23.6%, Pf growth 96h inconclusive, AMA1 RON2 block -1.4%, Cycloheximide cs 40.0*, HCV inh -18.1% and Shiga inhibitor 38.3.
Screening CCC(Oc1ccc(C)c(C)c1)C(=O)N1CCCN(C)CC1 (stereo not drawn) returned Pf growth 48h 4.9%, Pf growth 96h 5.2%, AMA1 RON2 block 7.1%, Cycloheximide cs -7.8, HCV inh 4.7% and Shiga inhibitor -17.1.
Screening COc1ccc(OC)c(NC(=O)NNS(=O)(=O)c2ccc(C)cc2C)c1 returned Pf growth 48h 9.0%, Pf growth 96h -13.4%, AMA1 RON2 block -5.1%, Cycloheximide cs -3.7, HCV inh 26.7% and Shiga inhibitor -6.8.
O=C(Nc1ccccc1N1CCN(C(=O)c2ccccc2)CC1)c1ccc([N+](=O)[O-])o1 was read as Pf growth 48h inconclusive, Pf growth 96h 9.0%, AMA1 RON2 block -5.9%, Cycloheximide cs 3.0, HCV inh inconclusive and Shiga inhibitor 26.3.
For CC(O)CNCCNCc1c(OCc2ccccc2)ccc2ccccc12 (stereo not drawn) the results were Pf growth 48h 1.85µM*, Pf growth 96h 2.33µM*, AMA1 RON2 block 2.8%, Cycloheximide cs -7.3, HCV inh inconclusive and Shiga inhibitor -16.8.
Screening CC(OC(=O)c1cccc(-n2cnnn2)c1)C(=O)Nc1cccc(Cl)c1 (stereo not drawn) returned Pf growth 48h -13.9%, Pf growth 96h 6.6%, AMA1 RON2 block 19.0% and HCV inh 8.91µM*.
For Cc1ccc(O)c(C(=O)c2cnc3c(c2)c(C)nn3C)c1 the results were Pf growth 48h inconclusive, Pf growth 96h 8.28µM*, AMA1 RON2 block -7.1%, Cycloheximide cs 4.4, HCV inh -17.1% and Shiga inhibitor 3.0.
For CCCCN(C)CCCNC(=O)c1cccc(N2CCCC2=O)c1 the results were Pf growth 96h inconclusive, AMA1 RON2 block 0.0%, Cycloheximide cs 3.4, HCV inh 22.0% and Shiga inhibitor -11.2.
COc1ccc(C2=CC(c3ccc(F)cc3)n3nnnc3N2)cc1 (stereo not drawn) was read as Pf growth 96h inconclusive, AMA1 RON2 block 16.6%, Cycloheximide cs 12.6, HCV inh 1.9% and Shiga inhibitor 29.8.
Screening CC(C(=O)N1CCN(c2ccccc2)CC1)c1ccc([N+](=O)[O-])cc1 (stereo not drawn) returned Pf growth 48h -6.0%, Pf growth 96h 13.1µM*, AMA1 RON2 block 0.0%, Cycloheximide cs -2.4, HCV inh 4.0% and Shiga inhibitor -2.9.
`COc1ccc(C(C)(NC(C)=O)c2nc(-c3cccc(F)c3)cs2)cc1` (stereo not drawn) gave AMA1 RON2 block -2.9%.
Screening Cc1ccc(NC(=O)CCNC(=O)c2ccc(Br)cc2)cc1S(=O)(=O)N1CCOCC1 returned Pf growth 48h -12.5%, Pf growth 96h 0.0%, AMA1 RON2 block 1.0% and HCV inh inconclusive.
Screening COc1ccc(N(CC(=O)NCCSc2ccccn2)S(=O)(=O)c2ccccc2)c(OC)c1 returned Pf growth 48h 0.0%, Pf growth 96h -22.4%, AMA1 RON2 block -2.3%, Cycloheximide cs 3.5, HCV inh -8.7% and Shiga inhibitor -13.2.
CCOC(=O)c1cn(C2CC2)c2c(F)c(NCCCN(C)C)c(F)cc2c1=O was read as AMA1 RON2 block 6.2% and HCV inh 13.3%.
For O=C(CCn1cccn1)Nc1ccc2c(c1)OCCO2 the results were Pf growth 48h 97.8%, Pf growth 96h 2.6%, AMA1 RON2 block -0.1%, Cycloheximide cs 56.8*, HCV inh 10.5% and Shiga inhibitor 91.9*.
Screening CCC(C)c1ccc(NC(=S)NN2CCOCC2)cc1 (stereo not drawn) returned Pf growth 48h 79.4%, Pf growth 96h inconclusive, AMA1 RON2 block -10.7%, Cycloheximide cs 42.3*, HCV inh 18.8% and Shiga inhibitor 87.3*.
`COc1ccc(OC)c(CNC(=O)CCC(=O)N2Cc3cccc(OC)c3Oc3ncccc32)c1` gave Pf growth 48h -24.8%, Pf growth 96h inconclusive, AMA1 RON2 block -2.9%, Cycloheximide cs 7.8, HCV inh -9.0% and Shiga inhibitor 1.9.
`CCc1ccc(N2C(=O)NC(=O)/C(=C\c3cccn3CCOc3ccc(C(C)C)cc3)C2=O)cc1` gave Pf growth 48h 144.5%, Pf growth 96h 174.8%, AMA1 RON2 block 10.8%, Cycloheximide cs 73.1*, HCV inh -1.8% and Shiga inhibitor active.
For C/C(=N\OC(=O)c1ccc(C)cc1)c1sc(C)nc1C the results were Pf growth 96h 19.3%, AMA1 RON2 block -7.7%, Cycloheximide cs 31.9*, HCV inh 20.2% and Shiga inhibitor 32.9.
